Test results published in PubChem BioAssay (EPA / NIEHS).
Inconclusive results are not listed. The source made the active and inactive calls. Rule for the calls, unless noted: active = hit-call score of the fitted dose curve at least 0.9, where 1 is the maximum; inactive = score below 0.9.

Tests used:
[1] = biological target: human RAR-related Orphan Receptor gamma (RORg), RORC (gene 6097) (UniProt P51449); assay: ATG_RORg_TRANS: Attagene TRANS-FACTORIAL HepG2 Assay for human RAR-related Orphan Receptor gamma (RORg) (AID 2283011; active = hit-call score of the fitted dose curve at least 0.9, where 1 is the maximum)
How it was run: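 Activity is scored as increase in GAL4-UAS reporter mRNA over DMSO, detected by fluorescent RT-PCR and capillary electrophoresis in HepG2 cells transiently expressing a RORg-Gal4 chimera, 24 h after dosing.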

[2] = biological target: human Retinoid X Receptor beta (RXRb), RXRB (gene 6257) (UniProt P28702); assay: ATG_RXRb_TRANS: Attagene TRANS-FACTORIAL HepG2 Assay for human Retinoid X Receptor beta (RXRb) (AID 2283013; active = hit-call score of the fitted dose curve at least 0.9, where 1 is the maximum)
How it was run: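 Read-out: reporter mRNA induction via RT-PCR plus capillary electrophoresis fluorescence, analysed as signal increase relative to DMSO. Cells were human HepG2, transiently transfected with GAL4-UAS reporter constructs and chimeric receptor-Gal4 fusions, dosed for 24 h.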

[3] = biological target: human Thyroid Receptor alpha (THRa1), THRA (gene 7067) (UniProt P10827); assay: ATG_THRa1_TRANS: Attagene TRANS-FACTORIAL HepG2 Assay for human Thyroid Receptor alpha (THRa1) (AID 2283014; active = hit-call score of the fitted dose curve at least 0.9, where 1 is the maximum)
How it was run: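 First, HepG2 cells receive multiple GAL4-UAS reporter units and the chimeric receptor. They are then dosed for 24 h, after which RNA is reverse-transcribed, amplified, labelled, HpaI-cut and sized by capillary electrophoresis; gain relative to DMSO is scored.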

[4] = biological target: Retinoic acid receptor RXR-alpha (Homo sapiens) (UniProt P19793); assay: ATG_RXRa_TRANS: Attagene TRANS-FACTORIAL HepG2 Assay for human Retinoid X Receptor alpha (RXRa) (AID 2283012; active = hit-call score of the fitted dose curve at least 0.9, where 1 is the maximum)
How it was run: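 Read-out: fluorescent reporter-transcript fragments quantified by capillary electrophoresis after RT-PCR. Transiently transfected HepG2 cells carrying GAL4-UAS reporters and NR-GAL4 chimeras were exposed to chemical for 24 h; activity scored as increase over DMSO.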

[5] = read-out: E-selectin (Homo sapiens) (UniProt P16581); assay: BSK_3C_Eselectin: BioMAP Diversity Plus: 3C Assay for Eselectin Biomarker Activity (AID 2283015); conditions: primary human endothelial cells (HUVEC); actives raise or lower the signal;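 for outcome: cell surface E-selectin protein quantified by ELISA 24 h after dosing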
How it was run: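 Human vascular endothelium from umbilical vein is exposed to test chemicals for 24 h. E-selectin levels are read by ELISA and compared with DMSO controls.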

[6] = read-out: Interleukin-1 alpha (IL1a), IL1A (gene 3552); assay: BSK_BE3C_IL1a: BioMAP Diversity Plus: BE3C Assay for Interleukin-1 alpha (IL1a) Biomarker Activity (AID 2283016); conditions: primary human bronchial epithelial cells; actives raise or lower the signal
How it was run: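 ELISA read-out of IL-1a from human lung bronchial epithelial primary cells, 24 h post-dose. Gain or loss of signal fitted relative to DMSO negative control.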

[7] = read-out: Monocyte Chemoattractant Protein-1 (MCP1), CCL2 (gene 6347); assay: BSK_3C_MCP1: BioMAP Diversity Plus: 3C Assay for Monocyte Chemoattractant Protein-1 (MCP1) Biomarker Activity (AID 2283017); conditions: primary human endothelial cells (HUVEC); actives raise or lower the signal
How it was run: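 Endothelial cells from human umbilical vein are dosed with chemical, cultured 24 h, then assayed for MCP-1 by ELISA; both increases and decreases are modelled against DMSO controls.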

[8] = read-out: Monocyte Chemoattractant Protein-1 (MCP1), CCL2 (gene 6347); assay: BSK_4H_MCP1: BioMAP Diversity Plus: 4H Assay for Monocyte Chemoattractant Protein-1 (MCP1) Biomarker Activity (AID 2283018); conditions: primary human endothelial cells (HUVEC); actives raise or lower the signal
How it was run: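 HUVEC primary cells, 24 h post-dose, MCP-1 by ELISA. Gain or loss of signal fitted bidirectionally vs DMSO baseline. Cytotoxicity: SRB stain (0.1% after 10% TCA fixation), read 560 nm, parallel cultures.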

[9] = read-out: Human Leukocyte Antigen - DR isotype (HLADR), HLA-DRA (gene 3122); assay: BSK_3C_HLADR: BioMAP Diversity Plus: 3C Assay for Human Leukocyte Antigen - DR isotype (HLADR) Biomarker Activity (AID 2283019); conditions: primary human endothelial cells (HUVEC); actives raise or lower the signal;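 for outcome: ELISA of cell-surface HLA-DR on HUVEC 24 h after dosing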
How it was run: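 Endothelial cells from human umbilical vein are treated with test chemical; after 24 h, HLA-DR levels are measured by ELISA. Data are fitted in both directions using DMSO as the baseline.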

[10] = read-out: Interleukin-8 (IL8), CXCL8 (gene 3576); assay: BSK_3C_IL8: BioMAP Diversity Plus: 3C Assay for Interleukin-8 (IL8) Biomarker Activity (AID 2283020); conditions: primary human endothelial cells (HUVEC); actives raise or lower the signal
How it was run: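 HUVEC, 3C stimulation; 24 h compound exposure; IL-8 read by ELISA; gain or loss of signal fitted relative to DMSO control.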

Chain of Retinoic acid receptor RXR-alpha (Homo sapiens) (P19793 whole entry, looked up, the tested form may be a part): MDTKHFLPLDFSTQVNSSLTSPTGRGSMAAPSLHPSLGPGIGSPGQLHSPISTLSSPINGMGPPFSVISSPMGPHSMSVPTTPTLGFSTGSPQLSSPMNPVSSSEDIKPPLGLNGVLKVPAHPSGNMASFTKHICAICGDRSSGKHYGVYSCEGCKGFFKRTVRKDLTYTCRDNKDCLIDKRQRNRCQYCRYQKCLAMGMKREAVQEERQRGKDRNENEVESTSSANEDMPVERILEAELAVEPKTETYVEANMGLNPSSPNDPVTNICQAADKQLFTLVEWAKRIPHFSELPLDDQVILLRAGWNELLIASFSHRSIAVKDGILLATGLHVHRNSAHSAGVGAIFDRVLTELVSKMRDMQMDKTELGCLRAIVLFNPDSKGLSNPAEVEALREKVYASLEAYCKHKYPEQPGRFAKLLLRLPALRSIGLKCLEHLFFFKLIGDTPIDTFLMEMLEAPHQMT
Chain of human Thyroid Receptor alpha (THRa1), THRA (gene 7067) (P10827 whole entry, looked up, the tested form may be a part): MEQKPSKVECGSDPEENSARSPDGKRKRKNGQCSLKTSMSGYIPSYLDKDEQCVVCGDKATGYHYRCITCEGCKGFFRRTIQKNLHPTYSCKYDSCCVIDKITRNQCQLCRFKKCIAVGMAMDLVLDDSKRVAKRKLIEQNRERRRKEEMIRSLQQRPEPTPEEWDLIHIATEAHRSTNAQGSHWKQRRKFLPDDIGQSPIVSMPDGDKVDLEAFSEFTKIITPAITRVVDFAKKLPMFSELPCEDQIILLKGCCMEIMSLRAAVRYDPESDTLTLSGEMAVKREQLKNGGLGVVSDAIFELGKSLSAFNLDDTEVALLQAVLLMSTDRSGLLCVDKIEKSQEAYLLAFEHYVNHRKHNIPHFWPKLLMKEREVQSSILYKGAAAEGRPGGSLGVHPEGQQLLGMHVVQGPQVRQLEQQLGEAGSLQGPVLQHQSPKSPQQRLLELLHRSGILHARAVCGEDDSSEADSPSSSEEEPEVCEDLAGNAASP
Chain of human Retinoid X Receptor beta (RXRb), RXRB (gene 6257) (P28702 whole entry, looked up, the tested form may be a part): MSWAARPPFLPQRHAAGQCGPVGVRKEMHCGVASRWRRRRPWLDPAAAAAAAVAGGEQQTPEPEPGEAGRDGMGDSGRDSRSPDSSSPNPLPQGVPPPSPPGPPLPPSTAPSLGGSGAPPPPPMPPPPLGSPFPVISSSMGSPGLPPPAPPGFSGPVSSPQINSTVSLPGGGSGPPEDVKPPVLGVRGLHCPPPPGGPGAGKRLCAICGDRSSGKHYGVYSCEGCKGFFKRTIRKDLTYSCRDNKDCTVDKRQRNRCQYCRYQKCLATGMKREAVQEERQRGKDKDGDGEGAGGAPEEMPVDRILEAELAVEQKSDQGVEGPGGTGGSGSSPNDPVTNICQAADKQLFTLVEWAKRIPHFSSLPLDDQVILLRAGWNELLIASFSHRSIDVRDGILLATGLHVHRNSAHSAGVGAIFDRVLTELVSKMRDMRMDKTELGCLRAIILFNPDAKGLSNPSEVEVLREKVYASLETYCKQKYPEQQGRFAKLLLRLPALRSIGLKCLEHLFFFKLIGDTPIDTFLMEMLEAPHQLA
Chain of E-selectin (Homo sapiens) (P16581 whole entry, looked up): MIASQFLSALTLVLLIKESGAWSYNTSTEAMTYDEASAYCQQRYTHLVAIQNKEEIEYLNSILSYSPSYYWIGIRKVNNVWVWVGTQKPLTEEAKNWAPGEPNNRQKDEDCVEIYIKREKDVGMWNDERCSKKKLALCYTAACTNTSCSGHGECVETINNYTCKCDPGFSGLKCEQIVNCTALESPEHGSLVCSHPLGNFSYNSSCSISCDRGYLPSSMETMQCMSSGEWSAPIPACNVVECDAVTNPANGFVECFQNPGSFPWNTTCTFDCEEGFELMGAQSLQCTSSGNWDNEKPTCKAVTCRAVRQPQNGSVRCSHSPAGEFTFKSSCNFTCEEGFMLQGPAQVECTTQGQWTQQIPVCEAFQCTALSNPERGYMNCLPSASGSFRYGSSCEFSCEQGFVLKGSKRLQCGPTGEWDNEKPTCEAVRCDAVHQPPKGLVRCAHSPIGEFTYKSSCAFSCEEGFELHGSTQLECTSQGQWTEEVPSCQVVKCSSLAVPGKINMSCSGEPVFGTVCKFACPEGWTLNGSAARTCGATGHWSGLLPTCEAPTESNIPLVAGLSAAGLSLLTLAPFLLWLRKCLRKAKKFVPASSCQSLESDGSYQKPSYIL
Chain of human RAR-related Orphan Receptor gamma (RORg), RORC (gene 6097) (P51449 whole entry, looked up, the tested form may be a part): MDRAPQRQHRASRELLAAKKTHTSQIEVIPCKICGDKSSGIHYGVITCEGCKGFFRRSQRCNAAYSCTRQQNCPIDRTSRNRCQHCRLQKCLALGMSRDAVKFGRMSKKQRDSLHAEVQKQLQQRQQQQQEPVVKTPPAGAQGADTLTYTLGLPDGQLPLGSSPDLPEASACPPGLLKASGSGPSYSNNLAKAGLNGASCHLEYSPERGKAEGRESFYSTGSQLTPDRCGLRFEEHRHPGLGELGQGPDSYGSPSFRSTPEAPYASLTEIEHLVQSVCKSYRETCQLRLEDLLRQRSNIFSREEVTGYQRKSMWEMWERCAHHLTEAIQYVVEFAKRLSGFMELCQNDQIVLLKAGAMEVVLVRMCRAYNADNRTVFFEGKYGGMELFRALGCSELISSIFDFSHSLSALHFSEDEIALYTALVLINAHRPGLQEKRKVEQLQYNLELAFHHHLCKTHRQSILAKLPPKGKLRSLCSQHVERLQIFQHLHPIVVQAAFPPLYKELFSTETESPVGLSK

## COc1ccc(OC)c(C=O)c1
[1]
  outcome: inactive
[2]
  outcome: inactive
[3]
  outcome: inactive

## C=C(C)C#N
[4]
  outcome: inactive

## CC(Br)C(=O)O (stereo unspecified)
[4]
  outcome: inactive

## O=[N+]([O-])c1ccc2c3c(cccc13)CC2
[4]
  outcome: inactive
[2]
  AC50: 27.5 µM (active)
[3]
  outcome: inactive
[5]
  outcome: inactive
[6]
  outcome: inactive
[7]
  outcome: inactive
[8]
  outcome: inactive
[9]
  AC50: 13.7 µM (active)
[10]
  outcome: inactive

## CC(=O)OC(c1ccccc1)C(Cl)(Cl)Cl (stereo unspecified)
[4]
  outcome: inactive
[3]
  outcome: inactive
[5]
  outcome: inactive
[6]
  outcome: inactive
[7]
  outcome: inactive
[8]
  outcome: inactive
[9]
  outcome: inactive
[10]
  outcome: inactive

## Clc1nc(Cl)nc(Cl)n1
[4]
  outcome: inactive
[3]
  outcome: inactive

## Nc1ccc(-c2ccc(N)c(Cl)c2)cc1Cl
[4]
  outcome: inactive
[5]
  outcome: inactive
[6]
  outcome: inactive
[7]
  outcome: inactive
[8]
  outcome: inactive
[9]
  AC50: 2.43 µM (active)
[10]
  outcome: inactive

## O=C(Cc1ccccc1)c1ccccc1
[2]
  outcome: inactive

## CCOC(=O)/C=C(C)/C=C/C[C@@H](C)CCCC(C)C
[4]
  outcome: inactive
[5]
  AC50: 26.5 µM (active)
[6]
  AC50: 20 µM (active)
[7]
  AC50: 31.2 µM (active)
[8]
  AC50: 29.4 µM (active)
[9]
  AC50: 28.1 µM (active)
[10]
  outcome: inactive

## Cl/C=C/Cl
[2]
  outcome: inactive
[3]
  outcome: inactive

## Cc1cc(=O)[nH]o1
[2]
  outcome: inactive

## C[C@H]1CCCC(=O)CCC/C=C/c2cc(O)cc(O)c2C(=O)O1
[2]
  AC50: 9.82 µM (active)
[3]
  outcome: inactive

## C1CCC(NC2CCCCC2)CC1
[4]
  outcome: inactive
[3]
  outcome: inactive

## COP(=S)(OC)Oc1cc(Cl)c(Cl)cc1Cl
[4]
  outcome: inactive
[3]
  outcome: inactive
[5]
  outcome: inactive
[6]
  outcome: inactive
[7]
  outcome: inactive
[8]
  outcome: inactive
[9]
  AC50: 27.4 µM (active)
[10]
  outcome: inactive

## Oc1cccc2cccnc12
[4]
  outcome: inactive
[3]
  outcome: inactive
[5]
  AC50: 20 µM (active)
[6]
  AC50: 5.35 µM (active)
[7]
  outcome: inactive
[8]
  outcome: inactive
[9]
  AC50: 4.97 µM (active)
[10]
  outcome: inactive

## CCNc1nc(NC(C)(C)C)nc(SC)n1
[4]
  outcome: inactive
[3]
  outcome: inactive
[5]
  outcome: inactive
[6]
  outcome: inactive
[7]
  outcome: inactive
[8]
  outcome: inactive
[9]
  AC50: 20 µM (active)
[10]
  outcome: inactive

## ClCc1cccnc1
[4]
  outcome: inactive
[3]
  outcome: inactive

## COC[C@H](C)N(C(=O)CCl)c1c(C)csc1C
[4]
  outcome: inactive
[5]
  outcome: inactive
[6]
  outcome: inactive
[7]
  outcome: inactive
[8]
  outcome: inactive
[9]
  outcome: inactive
[10]
  outcome: inactive

## CCCCOCCOC(C)=O
[2]
  outcome: inactive
[3]
  outcome: inactive

## CNC(=O)O/N=C/C(C)(C)S(C)=O (stereo unspecified)
[4]
  outcome: inactive
[3]
  outcome: inactive

## C[C@]12CC[C@H](O)CC1=CC[C@@H]1[C@@H]2CC[C@]2(C)C(=O)CC[C@@H]12
[2]
  outcome: inactive

## C[C@H]1O[C@@H](O[C@H]2[C@@H](O)C[C@H](O[C@H]3[C@@H](O)C[C@H](O[C@H]4CC[C@@]5(C)[C@H](CC[C@@H]6[C@@H]5CC[C@]5(C)[C@@H](C7=CC(=O)OC7)CC[C@]65O)C4)O[C@@H]3C)O[C@@H]2C)C[C@H](O)[C@@H]1O
[4]
  outcome: inactive
[3]
  outcome: inactive

## Nc1ccc(N=Nc2ccc(-c3ccc(N=Nc4c(S(=O)(=O)O)cc5cc(S(=O)(=O)O)c(N=Nc6ccccc6)c(O)c5c4N)cc3)cc2)c(N)c1
[2]
  outcome: inactive

## CCN(CC)C(=O)Cl
[2]
  outcome: inactive

## O=S(=O)(c1ccc(Cl)cc1)c1ccc(Cl)cc1
[4]
  outcome: inactive
[3]
  outcome: inactive
[5]
  outcome: inactive
[6]
  outcome: inactive
[7]
  outcome: inactive
[8]
  outcome: inactive
[9]
  outcome: inactive
[10]
  outcome: inactive

## CC(C)C1CCC(Cc2ccc(Cl)cc2)C1(O)Cn1cncn1 (stereo unspecified)
[4]
  outcome: inactive
[3]
  outcome: inactive

## Cc1ccccc1C(=O)Nc1cccc(OC(C)C)c1
[2]
  outcome: inactive
[3]
  outcome: inactive

## ClC1=C(Cl)[C@]2(Cl)[C@@H]3[C@@H](Cl)[C@@H](Cl)C[C@@H]3[C@@]1(Cl)C2(Cl)Cl
[2]
  outcome: inactive

## CCC(=O)C(CC(C)N(C)C)(c1ccccc1)c1ccccc1 (stereo unspecified)
[4]
  outcome: inactive
[3]
  outcome: inactive
[5]
  outcome: inactive
[6]
  outcome: inactive
[7]
  outcome: inactive
[8]
  outcome: inactive
[9]
  outcome: inactive
[10]
  outcome: inactive

## CC(=O)C=C(C)C
[2]
  outcome: inactive

## CNC
[2]
  outcome: inactive

## CC(C)(c1ccccc1)c1ccc(O)c(C(C)(C)c2ccccc2)c1
[4]
  outcome: inactive
[3]
  outcome: inactive
[5]
  AC50: 10.6 µM (active)
[6]
  AC50: 28.5 µM (active)
[7]
  AC50: 10.8 µM (active)
[8]
  AC50: 7.28 µM (active)
[9]
  AC50: 7.99 µM (active)
[10]
  AC50: 10.1 µM (active)

## NC(=S)Nc1ccccc1
[4]
  outcome: inactive
[5]
  outcome: inactive
[6]
  outcome: inactive
[7]
  outcome: inactive
[8]
  outcome: inactive
[9]
  outcome: inactive
[10]
  outcome: inactive

## COP(=O)(OC)O/C(=C\Cl)c1cc(Cl)c(Cl)cc1Cl
[4]
  outcome: inactive
[3]
  outcome: inactive

## Cn1sc(Cl)cc1=O
[4]
  outcome: inactive
[5]
  outcome: inactive
[6]
  outcome: inactive
[7]
  outcome: inactive
[8]
  outcome: inactive
[9]
  AC50: 29.9 µM (active)
[10]
  outcome: inactive

## CN(C)N=O
[4]
  outcome: inactive
[3]
  outcome: inactive
[5]
  outcome: inactive
[6]
  outcome: inactive
[7]
  outcome: inactive
[8]
  outcome: inactive
[9]
  outcome: inactive
[10]
  outcome: inactive

## O=C(O)Cc1ccccc1
[2]
  outcome: inactive

## Cc1ccc(N)cc1Cl
[4]
  outcome: inactive
[3]
  outcome: inactive
